Reference: ChEMBL document CHEMBL1961873, “Compounds: GSK PKIS; Assays: Nanosyn kinase panel” (2012)

These compounds were tested on Epidermal growth factor receptor (Homo sapiens), P00533 [T790M]. Details: at 1 µM.
Epidermal growth factor receptor (Homo sapiens), P00533 [T790M], sequence (P00533 whole entry T790M): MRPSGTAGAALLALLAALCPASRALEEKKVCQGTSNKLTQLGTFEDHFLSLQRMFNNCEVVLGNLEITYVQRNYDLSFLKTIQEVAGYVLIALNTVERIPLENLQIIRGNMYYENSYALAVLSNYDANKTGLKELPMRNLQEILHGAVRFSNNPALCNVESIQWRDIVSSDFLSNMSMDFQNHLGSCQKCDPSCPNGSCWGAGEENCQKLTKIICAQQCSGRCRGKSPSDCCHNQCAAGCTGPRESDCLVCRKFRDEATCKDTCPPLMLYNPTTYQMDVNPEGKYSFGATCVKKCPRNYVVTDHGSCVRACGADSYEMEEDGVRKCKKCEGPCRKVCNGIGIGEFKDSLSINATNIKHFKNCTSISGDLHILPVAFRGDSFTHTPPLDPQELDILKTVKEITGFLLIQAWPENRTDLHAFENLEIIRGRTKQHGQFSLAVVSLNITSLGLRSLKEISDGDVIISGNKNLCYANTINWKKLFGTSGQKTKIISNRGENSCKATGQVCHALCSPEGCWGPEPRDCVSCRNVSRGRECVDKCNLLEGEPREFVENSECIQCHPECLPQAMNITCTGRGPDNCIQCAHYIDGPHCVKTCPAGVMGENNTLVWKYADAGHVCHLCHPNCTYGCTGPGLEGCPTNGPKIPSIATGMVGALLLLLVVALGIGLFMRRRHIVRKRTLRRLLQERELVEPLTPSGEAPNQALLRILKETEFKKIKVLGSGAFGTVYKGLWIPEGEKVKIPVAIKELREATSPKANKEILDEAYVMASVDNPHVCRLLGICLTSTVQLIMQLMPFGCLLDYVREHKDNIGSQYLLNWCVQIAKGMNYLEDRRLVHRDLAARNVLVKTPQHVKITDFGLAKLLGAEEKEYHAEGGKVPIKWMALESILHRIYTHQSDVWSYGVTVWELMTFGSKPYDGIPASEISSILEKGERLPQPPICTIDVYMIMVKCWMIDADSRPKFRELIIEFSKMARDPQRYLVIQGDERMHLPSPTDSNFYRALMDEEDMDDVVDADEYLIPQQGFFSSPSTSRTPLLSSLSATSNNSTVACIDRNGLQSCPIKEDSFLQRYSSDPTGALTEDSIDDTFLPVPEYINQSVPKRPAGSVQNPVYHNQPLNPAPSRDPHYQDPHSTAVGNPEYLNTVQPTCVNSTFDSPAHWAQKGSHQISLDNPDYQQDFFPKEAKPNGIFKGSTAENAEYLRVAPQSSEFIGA

In order of rising inhibition:
1. CCn1c(-c2nonc2N)nc2ccccc21  -1.8%
2. COc1cc2ncn(-c3cc(OCc4ccccc4C(F)(F)F)c(C(=O)N(C)C)s3)c2cc1OC  -1.36%
3. CCn1cc(-c2ccnc3[nH]ccc23)c(-c2cccc(NC(=O)Nc3ccc(OCc4ccccc4)cc3)c2)n1  -1.25%
4. CC(C)(CO)CNC(=O)c1ccc2c(c1)/C(=N/Nc1ccc(S(N)(=O)=O)cc1)C(=O)N2  -0.95%
5. COC(=O)Nc1nc2ccc(Oc3ccc(NC(=O)Nc4cccc(Cl)c4)cc3)cc2[nH]1  -0.68%
6. CCOc1ccc2c(-c3ccnc(Nc4cccc(C(F)(F)F)c4)n3)cnn2n1  -0.36%
7. N#Cc1c(NC(=O)c2ccc(F)cc2)sc2c1CCCC2  -0.08%
8. CC(=O)NCc1cccc(C#Cc2cncnc2Nc2ccc(OCc3cccc(F)c3)c(Cl)c2)c1  0.3%
9. c1cc(-c2cnn3nc(N4CCOCC4)ccc23)nc(NC2CC2)n1  0.49%
10. c1ccc(-c2nc3n(c2-c2ccc4c(c2)OCO4)CCC3)nc1  0.6%
11. NS(=O)(=O)c1ccc(Nc2ncc(-c3ccccc3)o2)cc1  0.87%
12. O=C(Nc1n[nH]c2cc(-c3ccc(F)cc3)ccc12)C1CC1  1.6%
13. CCN(CC)S(=O)(=O)c1ccc(OC)c(Nc2ncc(-c3ccccc3)o2)c1  2.04%
14. CN(C)CCOc1ccc(-c2nc(-c3ccncc3)c(-c3ccc4c(c3)CC/C4=N\O)[nH]2)cc1  2.29%
15. COc1cccc(-c2c[nH]c3c(N/N=C/c4ccncc4)ncnc23)c1  2.55%
16. Cc1cccc(Nc2ncc(-c3ccccc3)o2)c1  2.62%
17. Fc1cccc(COc2ccc(Nc3ncnc4sc(-c5ccco5)cc34)cc2Cl)c1  3.73%
18. COc1cccc(-n2ncc3c(N/N=C/c4ccc(F)cc4)ncnc32)c1  3.89%
19. NC(=O)c1sc(-n2cnc3ccc(C(F)(F)F)cc32)cc1OCc1ccccc1Br  4.07%
20. CNC(=O)c1cccc(C#Cc2cncnc2Nc2ccc(OCc3cccc(F)c3)c(Cl)c2)c1  4.1%
21. COc1ccc(-c2cc(-c3c[nH]nc3-c3ccccn3)ccn2)cc1  4.53%
22. CCn1c(-c2nonc2N)nc2c(C#CC(C)(C)O)nc(OC[C@H](N)c3ccccc3)cc21  4.71%
23. N#Cc1c(NC(=O)CN2CCOCC2)sc2c1CCCC2  4.76%
24. Nc1ncc(-c2cccc(S(N)(=O)=O)c2)c2scc(-c3ccc(F)c(Cl)c3)c12  5.52%
25. Nc1nc(-c2ccc(F)cc2)c(-c2ccc3ncccc3n2)s1  5.63%
26. Nc1nc(-c2cccc(Cl)c2)c(-c2ccc3ncccc3n2)s1  6.65%
27. CCCN(CCS(C)(=O)=O)Cc1ccc(-c2ccc3ncnc(Nc4ccc(OCc5cccc(F)c5)c(Cl)c4)c3c2)o1  8.75%
28. CS(=O)(=O)CCNCc1coc(-c2ccc3ncnc(Nc4ccc(OCc5ccccc5)cc4)c3c2)c1  10.3%
29. O=C(O[C@H]1CN[C@H](C#Cc2cc3ncnc(Nc4ccc(Cc5ccccc5)cc4)c3s2)C1)N1CCOCC1  10.5%
30. [O-][S+]1CCN(Cc2ccc(-c3ccc4ncnc(Nc5ccc(OCc6cccc(F)c6)c(Cl)c5)c4c3)o2)CC1  22%
31. COc1cc2c(cc1Nc1nc(Nc3ccsc3C(N)=O)c3cc[nH]c3n1)N(C(=O)CN(C)C)CCC2(C)C  70.8%
32. COc1cc(N2CCN(C(C)C)CC2)ccc1Nc1nc(Nc2ccc(F)cc2C(N)=O)c2cc[nH]c2n1  79.5%
